# VP16 counter = inhibits Gal4-VP16 luciferase reporter, ROR gamma counter-screen; Drosophila S2 Gal4-VP16 UAS-luciferase, luminescence, 20 h; Potency, µM (doses to about 53.6 µM), without a hit: top-dose activity, negative = inhibition, actives largely listed as inhibitors; 310,000 tested, 3.5% active;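 note: Gal4-VP16 expression switched on by copper sulfate through the metallothionein promoter; potency is the fitted concentration of half-maximal effect; nearly all actives have a fitted effect of over 50% in size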
# RORgamma inh = inhibitors of mouse ROR gamma transcriptional activity. AID 2551. Potency, µM (top dose mostly 53.6 µM), for inactives: at the highest dose activity change, negative = inhibition, most hits filed as inhibitors. Drosophila S2 Gal4-RORgamma UAS-luciferase reporter, 20 h. 310,000 tested, 5.4% active; note: potency is the fitted concentration of half-maximal effect; nearly all actives have a fitted effect of over 60% in size
# Target sequence (P51450 whole entry, looked up, the tested form may be a part): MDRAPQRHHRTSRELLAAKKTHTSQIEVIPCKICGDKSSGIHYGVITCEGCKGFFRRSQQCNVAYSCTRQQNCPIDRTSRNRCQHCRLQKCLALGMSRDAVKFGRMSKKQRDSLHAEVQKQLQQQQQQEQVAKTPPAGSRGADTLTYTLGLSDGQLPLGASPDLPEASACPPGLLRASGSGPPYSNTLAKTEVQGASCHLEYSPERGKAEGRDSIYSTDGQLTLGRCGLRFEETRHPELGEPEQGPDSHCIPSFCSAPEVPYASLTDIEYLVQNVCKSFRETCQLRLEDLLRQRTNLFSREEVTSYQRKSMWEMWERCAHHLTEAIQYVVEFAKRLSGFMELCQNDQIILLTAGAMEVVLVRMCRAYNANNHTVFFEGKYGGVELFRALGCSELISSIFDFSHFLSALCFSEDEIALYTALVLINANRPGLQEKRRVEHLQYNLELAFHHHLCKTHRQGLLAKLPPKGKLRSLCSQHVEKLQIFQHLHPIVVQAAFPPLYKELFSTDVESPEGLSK
#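 Luciferase reporter read in Schneider cells carrying Gal4-RORγ (mouse) and UAS-Photinus luciferase; cells given compound 1 h before 700 uM copper sulfate induction, then incubated 20 h at ambient temperature.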
# TDP1 cell noCPT = qHTS for Inhibitors of human tyrosyl-DNA phosphodiesterase 1 (TDP1): qHTS in cells in absence of CPT; DT40 Tdp1-/- hTDP1 cells, no CPT, ATP luminescence, 48 h; Potency, µM (series often up to 46.2 µM), for the others: at the top dose activity change, negative = growth inhibition, most hits filed as inhibitors; 420,000 tested, 15% active; note: potency is the fitted concentration of half-maximal effect; nearly all actives have a fitted effect of over 55% in size
#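 Camptothecin absent (DMSO only). Human TDP1-complemented DT40 knockout cells, 400 cells/well, 37 °C for minimum 48 hr; ATP measured via CellTiter-Glo, 30 min dark incubation, luminescence.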
# TDP1 cell CPT = DT40-hTDP1 cell growth loss with CPT | chicken DT40 Tdp1-/-;hTDP1 cells + 20 nM CPT, ATP luminescence, 48 h | Potency, µM (highest dose often 46.2 µM), for inactives: at the highest dose activity change, negative = growth inhibition, hits mostly inhibitors | 420,000 tested, 12% active; note: potency is the fitted concentration of half-maximal effect; nearly all actives have a fitted effect of over 55% in size
#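 Chicken DT40 Tdp1-/- cells stably complemented with human TDP1 were seeded at 400 cells/well in medium containing 20 nM camptothecin, exposed to pin-transferred compounds, and grown at 37 °C for at least 48 hr. Viability was read as ATP luminescence.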
# ELG1 repair inh = inhibitors of ELG1-dependent DNA repair in HEK293T cells | HEK293T ELG1-luciferase reporter, luminescence, 16 h; DNA damage induced by 5-fluorouridine | Potency, µM (top dose mostly 46.1 µM), inactives show top-dose activity change, negative = inhibition, usual class: inhibitors | 330,000 tested, 2.3% active | AID 504467; note: potency is the fitted concentration of half-maximal effect; nearly all actives have a fitted effect of over 55% in size
#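 DMSO vehicle served as the neutral condition. Each well held 2,000 cells given 5-fluorouridine plus compound; after 16 hr at 37 °C/5% CO2, ONE-Glo was added and luciferase measured 30 min later.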
# IL-1B inflam inh = blocks inflammasome-driven IL-1 beta release | THP-1 LPS/ATP IL-1B secretion, AlphaLISA, 16 h; active compounds read low | 360,000 tested, 4.7% active | activity change, % at 57.5 µM | AID 743279; in the data active = activity change below about -50%; inconclusive = mostly about -30% to -49%
#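 Secreted IL-1B measured by AlphaLISA bead assay after 16 h compound exposure of THP-1 cells; compounds (final up to 57.5 uM) added 1 h before LPS (250 ng/mL) and ATP (1.25 mM) stimulation; lower signal means less secretion.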
# Starred values were filed as active, the others as inactive; ? = inconclusive; nt = not tested or not shown; [ ] = another dose, or the depositor's remark. Most compounds without a hit are left out; they make up all but 21% or so of the library. Unless noted, calls come from the whole dose curve; as a rule, active = well fitted curve in the direction sought with a large enough effect; inconclusive = small, poorly fitted or top-dose-only effect, or another doubt; inactive = no such curve, though single readings can be large; an effect the other way counts as inactive or inconclusive. % is set by controls: 0 for no effect and ±100 for the full control effect.
SMILES,VP16 counter,RORgamma inh,TDP1 cell noCPT,TDP1 cell CPT,ELG1 repair inh,IL-1B inflam inh
Cc1nn(C)cc1C(=O)NNC(=S)Nc1ccccc1,-1.4%,?,3.5%,-0.6%,?,1.5
CCCc1nc2ccccc2c(=O)n1-c1c(C)n(C)n(-c2ccccc2)c1=O,-5.4%,-21.3%,18.4µM*,25.9µM*,-6.0%,30.8
CCn1c(N2CCN(C(=S)NCC(C)C)CC2)nc2ccccc21,9.8%[0.365 µM],28.8%,-21.9%,?,?,-53.8*
Cc1oc2ccc(O)c(CN3CCCC3)c2c1C(=O)Nc1cccc(Cl)c1C,nt,nt,20.6µM*,16.4µM*,nt,nt
COc1ccc(S(=O)(=O)N2CCC(C(N)=O)CC2)cc1C(=O)N1CCCCCC1,-9.8%,1.8%,-10.4%,4.5%,21.8%,-7.4
CN1OC[C@@H]2CN(C(=O)C(C)(C)C)[C@H](c3cccc(Oc4ccccc4)c3)C[C@@H]21,nt,nt,?,-26.9%,nt,7.5
CCCN(CCC)CCCNC(=O)c1cc2c(=O)n(C)c3ccccc3c2n1C,7.6%,-35.1%,25.9µM*,?,?,-64.9*
Cc1ccc2oc(C(=O)N(Cc3ccncc3)CC3CCCO3)c(C)c2c1 (stereo not given),-10.3%,-22.7%,?,?,?,2.2
Cc1ccc(NC(=S)c2ccc3ccccc3n2)c(C)c1,7.94µM*,2µM*,?,?,?,25.4
N#CC1=C(N)N(c2ccc(F)cc2)C2=C(C1c1ccc(O)cc1)S(=O)(=O)CC2 (stereo not given),-5.9%,-21.7%,?,20.6µM*,6.8%,-0.4
CC1CC(C)CN(C(=O)c2cccc(S(=O)(=O)N(C)c3ccccc3)c2)C1 (stereo not given),nt,nt,5.8µM*,8.2µM*,-10.1%,2.7
Cc1[nH]c(=O)[nH]c(=O)c1S(=O)(=O)N1CCN(c2ccccc2Cl)CC1,nt,nt,-1.5%,-9.4%,nt,nt
N#CC1(NC(=O)COC(=O)Cc2c[nH]c3ccccc23)CCCCC1,nt,nt,-25.2%,-7.0%,nt,10.7
COc1ccc2nc(NC(=O)CSc3nc(C)cc(C)n3)sc2c1,-2.5%,19.2%,?,?,?,-15.9
CC1CCN(c2nc3ccc(C(=O)NCc4ccccc4Cl)cc3s2)CC1,nt,nt,20.6µM*,?,nt,nt
CCN(CC)CCCNC(=O)c1cc2c(=O)n(C)c3ccccc3c2n1C,-1.2%,-34.8%,?,?,?,-86.8*
COC(=O)c1sccc1S(=O)(=O)N(CC(=O)NCc1ccc(C)cc1)c1ccc(C)c(C)c1,nt,nt,-29.3%,?,nt,nt
c1ccc2c(c1)ncn2Cc1nnc2sc(-c3ccncc3)nn12,2.2%,?,?,?,?,-5.3
CCOC(=O)C1(CCOc2ccccc2)CCN(Cc2ccc(O)c(OC)c2)CC1,-2.6%,31.7%,18.4µM*,?,?,-28.1
CC(C=O)Cc1ccc(C(C)(C)C)cc1 (stereo not given),-1.2%,25.2%,nt,nt,nt,nt
O=C(Cn1cnc2c(NCc3ccccc3)ncnc21)NCc1ccc2[nH]ccc2c1,nt,nt,-4.4%,1.7%,?,25.6
CSCC[C@H](NC(=O)[C@H](Cc1c[nH]c2ccccc12)NC(=O)CNC(=O)[C@H](Cc1ccc(O)cc1)NC(=O)[C@H](C)NC(=O)[C@H](CCC(=O)O)NC(=O)[C@H](CCC(=O)O)NC(=O)[C@H](CCC(=O)O)NC(=O)[C@H](CCC(=O)O)NC(=O)[C@H](CCC(=O)O)NC(=O)[C@H](CC(C)C)NC(=O)[C@H](Cc1c[nH]c2ccccc12)NC(=O)[C@@H]1CCCN1C(=O)CNC(=O)[C@@H]1CCC(=O)N1)C(=O)N[C@@H](CC(=O)O)C(=O)N[C@@H](Cc1ccccc1)C(=O)NCC(=O)O,6.2%,0.5%,nt,nt,nt,nt
Cc1cc(OCCOc2cccc3cccnc23)cc(C)c1Cl,-28.7%,20µM*,18.4µM*,14.6µM*,-6.6%,-12.5
CC1(C)CC2CC(C)(CN2S(=O)(=O)c2ccc(C(=O)Nc3cccc(S(=O)(=O)N4CCOCC4)c3)cc2)C1 (stereo not given),0.501µM*,?,5.8µM*,4.11µM*,?,-20.8
Cc1ccc(-n2nc(C)c3c(C(F)(F)F)cc(-c4cccnc4)nc32)cc1Cl,nt,nt,1.1%,0.3%,nt,nt
SMILES,VP16 counter,RORgamma inh,TDP1 cell noCPT,TDP1 cell CPT,ELG1 repair inh,IL-1B inflam inh
O=C(O)c1ccc2c(c1)C(=O)N([C@H](Cc1ccccc1)C(=O)O)C2=O,-1.8%,0.5%,nt,nt,nt,nt
O=C(CSc1nc2[nH]c(=O)cc(O)c2s1)Nc1ccc(Cl)c(C(F)(F)F)c1,nt,nt,20.6%,-21.0%,9.9%,-3.1
O=C(NCC1Cc2cccc(-c3ncccn3)c2O1)c1cccc(-c2ccccc2F)c1 (stereo not given),nt,nt,?,-10.1%[9.04 µM],nt,nt
COc1ccccc1C(CNC(=O)c1ccc(OCc2c(C)noc2C)cc1)N1CCCC1 (stereo not given),nt,nt,-16.0%,?,21.3%,0.0
CC1CC/C(=C\c2ccc3c(c2)OCO3)C(=O)/C1=C/c1ccc2c(c1)OCO2 (stereo not given),1.0%,2.1%,?,?,-0.8%,-54.7*
CCC(C(=O)Nc1cccc(C#N)c1)n1c(=O)c(-c2ccccc2NC(C)=O)nc2ccccc21 (stereo not given),nt,nt,13µM*,23.1µM*,nt,nt
CCOc1ccc(S(=O)(=O)Nc2ccc(C(=O)NCC3(N4CCCCC4)CCCCC3)cc2)cc1,nt,nt,20.6µM*,?,7.6%,-10.0
COc1cccc(-c2nc(CS(=O)(=O)CC(=O)Nc3cc(OC)ccc3OC)c(C)o2)c1,3.2%,1.7%,5.8µM*,?,10.3%,-5.3
C=CCC[C@H](Cc1ccc(F)cc1)C(=O)OC[C@H](Cc1c[nH]c2ccccc12)NC(=O)[C@@H](CC=C)CC(=O)N[C@H](CO)Cc1ccccc1,nt,nt,-80.8%,?,?,?
Cc1nc2c(c(C)c1CCC(=O)NCc1ccccc1)c(=O)n(C)c(=O)n2C,nt,nt,?,1.3%,nt,nt
CSc1nnc(-c2cc3c(-c4ccccc4)nn(C)c3s2)n1C,-11.3%,-1.6%,23.1µM*,?,?,?
CCOc1ccc(NC(=O)CSc2nnc(-c3ccc(OCC)cc3)o2)cc1,nt,nt,4.0%,-16.9%,nt,nt
CCOC(=O)N1CCC(NC(=O)c2cc3c(=O)n(C)c4ccccc4c3n2C)CC1,-12.0%,-25.2%,?,20.6µM*,?,-5.4
O=C1OC(c2cccs2)=N/C1=C\c1ccc(-c2cccc(Cl)c2)o1,-20.5%,?,?,20.6µM*,0.6%,25.8
CCN(CC)C(=O)C1=C(C)N(CCCOC)C(=O)C(CC(=O)NCCc2ccccn2)C1 (stereo not given),nt,nt,4.6%,4.1%,nt,25.4
CCOC(=O)CCCCC(=O)c1[nH]c(=O)[nH]c1CSc1nnc2c3cc(Br)ccc3n(C)c2n1,?,5.01µM*,nt,nt,-6.3%,nt
O=c1cc(N2CCN(c3ccccc3)CC2)[nH]c(=O)n1C1CCCCC1,-5.0%,-1.2%,-20.7%,-11.2%,5.0%,5.0
COc1cc(C(=O)OCC(C)=O)c([N+](=O)[O-])cc1OC,-12.6%,7.3%,10.2%,2.9%,-2.1%,30.7
CNC1C(O)C(O[C@H]2C(O)[C@@H](OC3OC(CN)=CCC3N)[C@H](N)C[C@@H]2N)OC[C@]1(C)O (stereo not given in full),-3.7%,9.8%,-1.7%,0.2%,nt,nt

# High-throughput results: PubChem BioAssay, National Center for Advancing Translational Sciences (NCATS)
